Consider 40 compounds from PubChem BioAssay (Tox21).

Several values for one entry are separate records, joined by “and”; a condition that tells them apart may be missing. Identical values can stand only once. Activity calls are given as the source filed them. A call without a number means that no potency is given here. The call rests on the fitted dose curve; in most records, active means well fitted curve in the direction sought with a large enough effect in the repeat runs; inconclusive means weak or mixed curves; inactive means flat fitted curve, though single readings scatter.
Potency means the concentration at half of the fitted maximal effect.

The nature of this test: qHTS assay to test for compound auto fluorescence at 535 nm (green) in HepG2 cells (AID 720675). As to conditions: green autofluorescence 485/535 nm, 1 h; series mostly up to 91.3 µM. The text has this: National Center for Advancing Translational Sciences [NCATS]
NIH Chemical Genomics Center [NCGC]
U.S. Environmental Protection Agency [EPA]
National Institutes of Environmental Health Sciences [NIEHS]
National Toxicology Program [NTP]
U.S. Food and Drug Administration [FDA]
Compound auto fluorescence often interferes with screening of the compound library against various biological targets and signaling pathways. Some of these compounds may have fluorophoric properties. Such properties may interfere with the assay outputs resulting in false positives and/or negatives. To decrease such complications and ensure the compound activities are relevant in terms of biological response, the Tox21 10K compound library was screened for auto fluorescence.
From the fluorophores used as reporter signals in our screening assays, the auto fluorescence equivalencies of compounds against three fluorophores have been evaluated: Triamterene, Fluorescein and Rose Bengal sodium for blue, green and red fluorescence, respectively. The fluorescence intensities were measured using Excitation/Emission wavelengths at 405/460nm, 485/535nm and 540/590nm for blue, green and red labels, respectively. This assay includes the green fluorescence data.
Tox21 Assay Protocol Summary:
2,000 HepG2 cells in 5 uL of culture medium (MEM containing 10% FBS) per well were dispensed into black wall/clear bottom 1536-well plates using a Multidrop Combi Dispenser (ThermoFisher Scientific, Waltham, MA). The assay plates were incubated overnight at 37 C to allow cell attachment to the well bottom, followed by the transfer of 23 nL compound or DMSO vehicle by a pintool work station (Kalypsys , San Diego, CA). After the assay plates were incubated for 1 hr at 37 C and 5% CO2, fluorescence intensities in the assay plates were measured by an Envision (PerkinElmer, Shelton, CT) plate reader using three labels for measuring blue, green and red fluorescence at […] 460, 535 and 590 nm respectively.
For `CCC(=O)O[C@H]1[C@H](O[C@@H]2[C@@H](C)[C@H](O[C@H]3C[C@@](C)(OC)[C@@H](O)[C@H](C)O3)[C@@H](C)C(=O)O[C@H](CC)[C@@](C)(O)[C@H](O)[C@@H](C)C(=O)[C@H](C)C[C@@]2(C)O)O[C@H](C)C[C@@H]1N(C)C`, the Potency result is “inactive”.
On to `CC(C)(C)c1cccc(C(C)(C)C)c1O`, for which the Potency entry was “inactive”.
Consider `C=CN1CCCC1=O`, for which the Potency entry is “inactive”.
`CCc1cccc2c3c([nH]c12)C(CC)(CC(=O)O)OCC3` (stereo not given): the Potency entry was “inactive”.
On to `CC(=O)Oc1c(C)c(C)c2c(c1C)CC[C@@](C)(CCC[C@H](C)CCC[C@H](C)CCCC(C)C)O2`, for which the Potency result was “inactive”.
As to `O=C(O)c1ccc(O)cc1`, the Potency result is “inactive”.
Under `CC(C)[N+](C)(CCOC(=O)C1c2ccccc2Oc2ccccc21)C(C)C` stands “inactive”.
Under `CC1(C)NC(=O)N(c2ccc([N+](=O)[O-])c(C(F)(F)F)c2)C1=O` stands “inactive”; under `COC(=O)CC(=O)OC`, “inactive”; under `O=C(CCCN1CCC(O)(c2ccc(Cl)cc2)CC1)c1ccc(F)cc1`, “inactive”.
Take `C[C@]12CC[C@@H]3c4ccc(O)cc4CC[C@H]3[C@@H]1CC[C@H]2O`: the Potency entry is “inactive”.
With `CC(=O)Nc1ccc2c(c1)Cc1cc(NC(C)=O)ccc1-2`, the Potency entry was “inactive”.
In the case of `Brc1nc2ccccc2s1`, the Potency result was “inactive”.
As to `O=[Se](O)O`, the Potency entry is “inactive”.
The same measure for `CC1(C)C(C=C(Cl)Cl)C1C(=O)OCc1cccc(Oc2ccccc2)c1` (stereo not given): “inactive”; for `[Na+]`: “inactive”.
In the case of `c1ccc2ncccc2c1`, the Potency result was “inactive”.
The same measure for `c1ccc2c(c1)ccc1cc3c(ccc4ccccc43)cc12`: “inactive”; for `CCCCCCCCCCCCCO`: “inactive”.
Regarding `c1ccc2cc3ccccc3cc2c1`, the Potency entry was “inactive”.
`OCCNCCO`: the Potency result is “inactive”.
Turning to `C=CCOC(=O)C(=C)C`, the Potency entry is “inactive”.
Under `CC(=O)[C@@]1(O)CC[C@H]2[C@@H]3C[C@H](C)C4=CC(=O)C=C[C@]4(C)[C@@]3(F)[C@@H](O)C[C@@]21C` stands “inactive”.
With `NCCOCCO`, the Potency entry is “inactive”.
With `COCCOCCOCCO`, the Potency entry was “inactive”.
As for `C1COCCN1`, the Potency entry is “inactive”.
For `CN(C)CCCN1c2ccccc2Sc2ccc(Cl)cc21`, the Potency result was “inactive”.
Take `O=C(O)COCCN1CCN(C(c2ccccc2)c2ccc(Cl)cc2)CC1` (stereo not given): the Potency result was “inactive”.
Under `CCCCCCOCCOCCO` stands “inactive”.
Turning to `Cc1ccc(N)c([N+](=O)[O-])c1`, the Potency result is “inactive”.
Take `O=C1OC2(c3ccccc31)c1cc(I)c(O)c(I)c1Oc1c2cc(I)c(O)c1I`: the Potency is 14.1 µM (active) and 10 µM (active) and 17.8 µM (active).
Take `CCCCCC1C(=O)CCC1CC(=O)OC` (stereo not given): the Potency result is “inactive”.
With `Cc1ccc([N+](=O)[O-])c(C)c1`, the Potency entry is “inactive”.
Under `Nc1ccc2c(c1)C(=O)c1ccccc1C2=O` stands “inactive”; under `O=C(O)CCCCCCCCCCCC(=O)O`, “inactive”; under `Nc1ccc(N)c(Cl)c1`, “inactive”.
The same measure for `O=Cc1ccccc1C=O`: “inactive”; for `C[C@]12CC[C@@H]3c4ccc(O)cc4CC[C@H]3[C@@H]1CC[C@@H]2O`: “inactive”.
Consider `OC[C@@H](O)[C@@H](O[C@@H]1O[C@H](CO)[C@H](O)[C@H](O)[C@H]1O)[C@H](O)[C@@H](O)CO`, for which the Potency entry is “inactive”.
Under `Nc1cc(Cl)c(N)c(Cl)c1` stands “inactive”.
